According to publication PMC5540273 (PLoS ONE, 2017):

What was measured:
Conditions in all cases: concentration: 1 μM, replicates: in singlicate; n = 1
SRPK2 = tested on: SRPK2
SRPK3 = tested on: SRPK3
STK16 = tested on: STK16
STK33 = tested on: STK33
STK35 = tested on: STK35
STK36 = tested on: STK36
STK39 = tested on: STK39
SYK = tested on: SYK
SgK110 = tested on: SgK110
TAK1 = tested on: T1, TAK1
T1 construct: gene MAP3K7

TAOK1 = tested on: TAOK1
TAOK2 = tested on: TAOK2
TAOK3 = tested on: TAOK3
TBK1 = tested on: TBK1
TEC = tested on: TEC
TESK1 = tested on: TESK1
TGFBR1 = tested on: TGFBR1
TGFBR2 = tested on: TGFBR2
TIE1 = tested on: TIE1
TIE2 = tested on: T2, TIE2
T2 construct: gene TEK
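Further: KINOMEscan kinase panel screen.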

O=C(Nc1n[nH]c2nc(-c3cccs3)c(Br)cc12)C1CC1 [SB-735297]
%Inh (SRPK2): 0%
%Inh (SRPK3): 8%
%Inh (STK16): 0%
%Inh (STK33): 0%
%Inh (STK35): 0%
%Inh (STK36): 12%
%Inh (STK39): 7%
%Inh (SYK): 10%
%Inh (SgK110): 0%
%Inh (TAK1): 6%
%Inh (TAOK1): 10%
%Inh (TAOK2): 0%
%Inh (TAOK3): 0%
%Inh (TBK1): 33%
%Inh (TEC): 0%
%Inh (TESK1): 19%
%Inh (TGFBR1): 0%
%Inh (TGFBR2): 0%
%Inh (TIE1): 0%
%Inh (TIE2): 12%

CS(=O)(=O)Cc1ccc(Nc2nccc(-c3c(-c4cccc(NC(=O)C5CCCCC5)c4)nn4ncccc34)n2)cc1 [GSK350559]
%Inh (SRPK2): 0%
%Inh (SRPK3): 0%
%Inh (STK16): 12%
%Inh (STK33): 4%
%Inh (STK35): 9%
%Inh (STK36): 81%
%Inh (STK39): 37%
%Inh (SYK): 4%
%Inh (SgK110): 0%
%Inh (TAK1): 2%
%Inh (TAOK1): 11%
%Inh (TAOK2): 0%
%Inh (TAOK3): 0%
%Inh (TBK1): 29%
%Inh (TEC): 29%
%Inh (TESK1): 10%
%Inh (TGFBR1): 0%
%Inh (TGFBR2): 0%
%Inh (TIE1): 3%
%Inh (TIE2): 0%

Cl.Cl.Cl.N#Cc1ccc(CCNc2nccc(-c3cccc(CN4CCNCC4)c3)n2)cc1 [GSK2137462]
%Inh (SRPK2): 0%
%Inh (SRPK3): 0%
%Inh (STK16): 22%
%Inh (STK33): 100%
%Inh (STK35): 0%
%Inh (STK36): 0%
%Inh (STK39): 0%
%Inh (SYK): 9%
%Inh (SgK110): 23%
%Inh (TAK1): 4%
%Inh (TAOK1): 0%
%Inh (TAOK2): 2%
%Inh (TAOK3): 0%
%Inh (TBK1): 19%
%Inh (TEC): 0%
%Inh (TESK1): 11%
%Inh (TGFBR1): 0%
%Inh (TGFBR2): 0%
%Inh (TIE1): 2%
%Inh (TIE2): 0%

COc1ccc(Nc2nccc(N3CCC(NC(=O)c4cc5ccccc5s4)C3)n2)cc1 (stereo not shown) [GSK1379738]
%Inh (SRPK2): 0%
%Inh (SRPK3): 0%
%Inh (STK16): 19%
%Inh (STK33): 0%
%Inh (STK35): 0%
%Inh (STK36): 0%
%Inh (STK39): 0%
%Inh (SYK): 13%
%Inh (SgK110): 0%
%Inh (TAK1): 0%
%Inh (TAOK1): 0%
%Inh (TAOK2): 0%
%Inh (TAOK3): 0%
%Inh (TBK1): 22%
%Inh (TEC): 12%
%Inh (TESK1): 30%
%Inh (TGFBR1): 17%
%Inh (TGFBR2): 0%
%Inh (TIE1): 0%
%Inh (TIE2): 0%

O=C(Nc1n[nH]c2nc(-c3cccs3)c(Br)cc12)C1CCCC1 [SB-743341]
%Inh (SRPK2): 15%
%Inh (SRPK3): 20%
%Inh (STK16): 23%
%Inh (STK33): 1%
%Inh (STK35): 0%
%Inh (STK36): 1%
%Inh (STK39): 33%
%Inh (SYK): 5%
%Inh (SgK110): 18%
%Inh (TAK1): 38%
%Inh (TAOK1): 0%
%Inh (TAOK2): 0%
%Inh (TAOK3): 0%
%Inh (TBK1): 0%
%Inh (TEC): 0%
%Inh (TESK1): 25%
%Inh (TGFBR1): 19%
%Inh (TGFBR2): 7%
%Inh (TIE1): 33%
%Inh (TIE2): 15%

CNc1cc(-c2ccc3c(N)n[nH]c3c2)nc(N)n1 [GSK2224810]
%Inh (SRPK2): 1%
%Inh (SRPK3): 0%
%Inh (STK16): 19%
%Inh (STK33): 0%
%Inh (STK35): 6%
%Inh (STK36): 0%
%Inh (STK39): 0%
%Inh (SYK): 7%
%Inh (SgK110): 0%
%Inh (TAK1): 26%
%Inh (TAOK1): 56%
%Inh (TAOK2): 0%
%Inh (TAOK3): 9%
%Inh (TBK1): 9%
%Inh (TEC): 15%
%Inh (TESK1): 0%
%Inh (TGFBR1): 36%
%Inh (TGFBR2): 47%
%Inh (TIE1): 0%
%Inh (TIE2): 0%

CCn1c(-c2ccccc2)nc2cnccc21 [SB-733416]
%Inh (SRPK2): 0%
%Inh (SRPK3): 5%
%Inh (STK16): 0%
%Inh (STK33): 0%
%Inh (STK35): 7%
%Inh (STK36): 0%
%Inh (STK39): 8%
%Inh (SYK): 17%
%Inh (SgK110): 0%
%Inh (TAK1): 0%
%Inh (TAOK1): 0%
%Inh (TAOK2): 0%
%Inh (TAOK3): 1%
%Inh (TBK1): 0%
%Inh (TEC): 0%
%Inh (TESK1): 9%
%Inh (TGFBR1): 0%
%Inh (TGFBR2): 8%
%Inh (TIE1): 0%
%Inh (TIE2): 0%

Cc1ccc(NC(=O)Nc2ccc(Cl)cc2)cc1-c1ccc(C(=O)Nc2ccncc2)cc1 [GSK1398472]
%Inh (SRPK2): 0%
%Inh (SRPK3): 46%
%Inh (STK16): 0%
%Inh (STK33): 0%
%Inh (STK35): 0%
%Inh (STK36): 1%
%Inh (STK39): 0%
%Inh (SYK): 31%
%Inh (SgK110): 10%
%Inh (TAK1): 0%
%Inh (TAOK1): 0%
%Inh (TAOK2): 0%
%Inh (TAOK3): 0%
%Inh (TBK1): 8%
%Inh (TEC): 0%
%Inh (TESK1): 54%
%Inh (TGFBR1): 3%
%Inh (TGFBR2): 0%
%Inh (TIE1): 0%
%Inh (TIE2): 0%

c1ccc(-c2ccnc3[nH]ccc23)cc1 [SB-693578]
%Inh (SRPK2): 7%
%Inh (SRPK3): 0%
%Inh (STK16): 44%
%Inh (STK33): 0%
%Inh (STK35): 32%
%Inh (STK36): 0%
%Inh (STK39): 33%
%Inh (SYK): 0%
%Inh (SgK110): 0%
%Inh (TAK1): 11%
%Inh (TAOK1): 0%
%Inh (TAOK2): 0%
%Inh (TAOK3): 0%
%Inh (TBK1): 11%
%Inh (TEC): 5%
%Inh (TESK1): 43%
%Inh (TGFBR1): 0%
%Inh (TGFBR2): 10%
%Inh (TIE1): 0%
%Inh (TIE2): 0%

CNc1nc(-c2ccc3c(N)n[nH]c3c2)cc(N2C[C@@H](C(=O)Nc3ccccc3)CC[C@H]2C)n1 [GSK2298859]
%Inh (SRPK2): 29%
%Inh (SRPK3): 0%
%Inh (STK16): 13%
%Inh (STK33): 9%
%Inh (STK35): 0%
%Inh (STK36): 0%
%Inh (STK39): 6%
%Inh (SYK): 16%
%Inh (SgK110): 0%
%Inh (TAK1): 0%
%Inh (TAOK1): 0%
%Inh (TAOK2): 0%
%Inh (TAOK3): 0%
%Inh (TBK1): 14%
%Inh (TEC): 4%
%Inh (TESK1): 24%
%Inh (TGFBR1): 12%
%Inh (TGFBR2): 0%
%Inh (TIE1): 0%
%Inh (TIE2): 0%

Nc1ncnc2occ(-c3ccc4c(c3)CCN4C(=O)Cc3cc(F)ccc3F)c12 [GSK2645446]
%Inh (SRPK2): 0%
%Inh (SRPK3): 0%
%Inh (STK16): 0%
%Inh (STK33): 0%
%Inh (STK35): 0%
%Inh (STK36): 0%
%Inh (STK39): 0%
%Inh (SYK): 0%
%Inh (SgK110): 0%
%Inh (TAK1): 17%
%Inh (TAOK1): 0%
%Inh (TAOK2): 6%
%Inh (TAOK3): 0%
%Inh (TBK1): 10%
%Inh (TEC): 0%
%Inh (TESK1): 0%
%Inh (TGFBR1): 0%
%Inh (TGFBR2): 0%
%Inh (TIE1): 45%
%Inh (TIE2): 0%
